“And” between values parts separate entries of the source, which are not always exact repeats. Equal values may be shown once. Results filed as inconclusive are left out. Where a structure was tested more than once in an assay, its records may differ in their call. The source made the active and inactive calls. Unless noted, calls come from the whole dose curve; as a rule, active = well fitted curve in the direction sought with a large enough effect in the repeat runs; inconclusive = weak or mixed curves; inactive = no such curve, though single readings can be large; an effect the other way counts as inactive or inconclusive.

Assay [1] is described as follows: qHTS assay to identify aromatase inhibitors - cell viability counter screen (AID 743084).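 Note: cells stimulated with testosterone during compound exposure; nearly all actives have a fitted effect of over 55% in size.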 Note: potency is the fitted concentration of half-maximal effect.
Assay [2] addresses Aryl hydrocarbon receptor (Homo sapiens) (UniProt P35869). The assay is described as follows: qHTS assay to identify small molecule that activate the aryl hydrocarbon receptor (AhR) signaling pathway (AID 743085).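 For activation: HG2L7.5c1 human HepG2 liver cells with stably integrated DRE-driven firefly reporter; series mostly up to about 70 µM.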 Note: nearly all actives have a fitted effect of over 15% in size. Note: potency is the fitted concentration of half-maximal effect. The method in brief: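 Luminescence read-out: ONE-Glo reagent, 30 min at room temperature, in HG2L7.5c1 HepG2 reporter cells treated 24 h at 37C. Viability was measured beforehand by CellTiter-Fluor fluorescence after 30 min at 37C.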

Assay [3] can be described thus: qHTS assay to identify small molecule that activate the aryl hydrocarbon receptor (AhR) signaling pathway - cell viability counter screen (AID 743086). Note: nearly all actives have a fitted effect of over 45% in size. Note: potency is the fitted concentration of half-maximal effect. The gist of the method: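 HepG2-AhR-luc (HG2L7.5c1) cells, 4000/well, were preincubated 5 h at 37C, exposed to compound in qHTS format for 24 hr at 37C, then given CellTiter-Fluor for 30 min; viability was read as fluorescence in the reporter wells.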

In assay [4] the target is Peroxisome proliferator-activated receptor gamma (Homo sapiens) (UniProt P37231). As to the kind of experiment: qHTS assay to identify small molecule agonists of the peroxisome proliferator-activated receptor gamma (PPARg) signaling pathway (AID 743094; active = well fitted activation curve with a large enough effect in the signal ratio in the repeat runs, not every such curve was filed as active; the % refers to the signal ratio; note: potency is the fitted concentration of half-maximal effect). The gist of the method:
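Beta-lactamase FRET fluorescence was the read-out after a 1 h room-temperature substrate step, following 17 h compound treatment at 37C of HEK293H cells expressing a UAS-driven bla reporter responsive to PPARg.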
On the technique in general: In qHTS, concentration-response curves come from the screen itself.

The target is the same in assay [5]. The assay is described as follows: qHTS assay to identify small molecule antagonists of the peroxisome proliferator-activated receptor gamma (PPARg) signaling pathway (AID 743191; calls by dose curve; note: nearly all actives have a fitted effect of over 30% in size; note: potency is the fitted concentration of half-maximal effect). The method in brief: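 GeneBLAzer PPARg UAS-bla HEK293H cells carrying a UAS-driven beta-lactamase reporter were plated at 3000 cells/well, preincubated 5 h at 37C, then given compound for 17 h at 37C; LiveBLAzer B/G FRET substrate was read after 1 h at room temperature.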

The nature of assay [6]: qHTS assay to identify small molecule antagonists of the peroxisome proliferator-activated receptor gamma (PPARg) signaling pathway - cell viability counter screen (AID 743194). Note: nearly all actives have a fitted effect of over 55% in size. The method in brief:
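PPARg-UAS-bla HEK293H cells were plated, rested 5 h at 37 C, then treated with compounds plus rosiglitazone (50 nM final) for 17 h at 37 C; viability was then read by CellTiter-Glo luminescence after 30 min at room temperature.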

Assay [7] can be described thus: qHTS assay for small molecule agonists of the antioxidant response element (ARE) signaling pathway - cell viability counter screen (AID 743203; calls by dose curve; note: nearly all actives have a fitted effect of over 55% in size; note: potency is the fitted concentration of half-maximal effect). The gist of the method:
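HepG2 cells carrying ARE-driven beta-lactamase; 2,000 cells/well; 5 hrs plating; compound pinned from DMSO; 16 hrs 37C/5% CO2; CellTiter-Glo added; 30 min RT; luminescence.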

A short description of assay [8]: qHTS assay for small molecule activators of the heat shock response signaling pathway - cell viability counter screen (AID 743209). Note: nearly all actives have a fitted effect of over 50% in size. Note: potency is the fitted concentration of half-maximal effect. The gist of the method: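 Luminescence from CellTiter-Glo, added after the beta-lactamase FRET read, gave the viability signal. Cells were HSE-bla HeLa treated with DMSO-dissolved compounds for 5 h at 37 C following overnight plating.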

A short description of assay [9]: qHTS assay for small molecule agonists of the antioxidant response element (ARE) signaling pathway (AID 743202; active = well fitted activation curve with a large enough effect in the signal ratio in the repeat runs, not every such curve was filed as active; the % refers to the signal ratio; note: potency is the fitted concentration of half-maximal effect). The gist of the method:
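Compounds delivered in DMSO to ARE-bla HepG2 cells (2,000 cells/well, pre-incubated 5 h) and left 16 h at 37 C. LiveBLAzer B/G FRET substrate then added for 2 h at RT before fluorescence reading.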

Assay [10] is described as follows: qHTS assay for small molecule activators of the heat shock response signaling pathway (AID 743210; active = well fitted activation curve with a large enough effect in the signal ratio in the repeat runs, with a control signal flat, not every such curve was filed as active; the % refers to the signal ratio; note: potency is the fitted concentration of half-maximal effect;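 for activation: HeLa cells with beta-lactamase reporter driven by heat shock elements; series mostly up to about 63 µM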). The method in brief: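 Reporter gene assay: HeLa cells stably bearing an HSE-bla construct, compound treatment 5 h at 37 C, LiveBLAzer substrate 2.5 h at RT, fluorescence intensity.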

Sequence of Aryl hydrocarbon receptor (Homo sapiens) (P35869 whole entry, looked up): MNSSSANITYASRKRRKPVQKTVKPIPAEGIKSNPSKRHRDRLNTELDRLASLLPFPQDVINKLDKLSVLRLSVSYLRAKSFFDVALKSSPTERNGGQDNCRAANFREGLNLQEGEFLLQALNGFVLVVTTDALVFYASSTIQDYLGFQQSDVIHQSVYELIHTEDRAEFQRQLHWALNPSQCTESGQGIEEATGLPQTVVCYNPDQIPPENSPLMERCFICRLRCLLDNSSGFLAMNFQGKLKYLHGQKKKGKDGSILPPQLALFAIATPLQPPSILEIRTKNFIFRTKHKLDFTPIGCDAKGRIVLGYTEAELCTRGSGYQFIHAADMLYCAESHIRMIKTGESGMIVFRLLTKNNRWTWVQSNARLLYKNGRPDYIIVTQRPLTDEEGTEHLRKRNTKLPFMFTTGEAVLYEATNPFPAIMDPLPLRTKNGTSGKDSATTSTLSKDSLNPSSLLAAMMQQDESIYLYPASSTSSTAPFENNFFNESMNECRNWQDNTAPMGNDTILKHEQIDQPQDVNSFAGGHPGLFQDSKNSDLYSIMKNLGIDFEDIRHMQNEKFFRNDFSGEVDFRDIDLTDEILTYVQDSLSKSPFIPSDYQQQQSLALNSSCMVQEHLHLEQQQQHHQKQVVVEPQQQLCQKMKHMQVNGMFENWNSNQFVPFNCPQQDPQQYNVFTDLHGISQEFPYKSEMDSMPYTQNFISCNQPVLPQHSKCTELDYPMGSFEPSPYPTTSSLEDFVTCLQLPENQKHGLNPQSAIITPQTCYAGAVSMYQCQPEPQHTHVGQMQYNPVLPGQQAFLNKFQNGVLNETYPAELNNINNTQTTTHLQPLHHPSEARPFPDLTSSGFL
Sequence of Peroxisome proliferator-activated receptor gamma (Homo sapiens) (P37231 whole entry, looked up): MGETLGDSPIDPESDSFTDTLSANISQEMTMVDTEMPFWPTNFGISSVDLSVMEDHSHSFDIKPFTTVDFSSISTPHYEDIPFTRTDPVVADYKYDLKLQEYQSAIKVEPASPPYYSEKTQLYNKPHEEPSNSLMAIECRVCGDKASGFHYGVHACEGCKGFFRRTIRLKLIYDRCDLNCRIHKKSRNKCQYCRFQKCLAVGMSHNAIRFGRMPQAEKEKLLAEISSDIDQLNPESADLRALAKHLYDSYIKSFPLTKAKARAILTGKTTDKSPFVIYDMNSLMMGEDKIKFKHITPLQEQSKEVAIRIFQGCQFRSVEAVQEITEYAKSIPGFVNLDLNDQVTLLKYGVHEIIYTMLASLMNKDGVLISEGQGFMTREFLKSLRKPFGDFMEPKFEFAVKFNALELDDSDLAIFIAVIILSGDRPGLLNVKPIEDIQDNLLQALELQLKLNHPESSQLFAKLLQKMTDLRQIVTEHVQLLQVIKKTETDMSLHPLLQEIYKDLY

Consider `CCCCCCC[N+](CC)(CC)CCCCc1ccc(Cl)cc1`, for which the Potency result in assay [1], in assay [2], in assay [3], in assay [4], in assay [5] and in assay [6] was “inactive” in each case. In addition, the Potency entry in assay [7] and in [8] was “inactive” each time.

On to `C[C@@H]1C[C@H]2[C@@H]3CCC4=CC(=O)C=C[C@]4(C)[C@@]3(Cl)[C@@H](O)C[C@]2(C)[C@@]1(OC(=O)c1ccco1)C(=O)CCl`, for which the Potency result in assay [1], in [2], in assay [3], in assay [4], in [5] and in [8] was “inactive” in each case. Besides, the Potency in assay [9] is 13.3 µM (active); in [10], 31.6 µM (active).

Regarding `CCC(Cl)C(Cl)C(Cl)CC(Cl)C(Cl)C(C)Cl` (stereo not given), the Potency entry in [1], in assay [2], in assay [3], in assay [4], in assay [5] and in assay [7] was “inactive” in each case. In assay [8], the Potency entry was “inactive”.

Take `Cn1cc(C(=O)[C@@H]2CCc3nc[nH]c3C2)c2ccccc21`: the Potency result in assay [1], in [2], in [3], in assay [4], in assay [6] and in [9] was “inactive” throughout. In addition, the Potency result in [7] and in assay [8] was “inactive” throughout.

Regarding `C=C(C)C(=O)OCC[N+](C)(C)C`, the Potency result in assay [1], in [2], in assay [3], in assay [4], in [6] and in assay [7] was “inactive” each time. Moreover, the Potency entry in [8] and in assay [10] was “inactive” each time. Also, the Potency in assay [5] is 2.18 µM (active).

Regarding `COc1ccc(C(=O)/C(Br)=C\C(=O)O)cc1`, the Potency in assay [1] was 17.2 µM (active). For the same compound, the Potency entry in assay [2] and in assay [3] was “inactive” each time.

In the case of `Oc1ccc2cc(SSc3ccc4cc(O)ccc4c3)ccc2c1`, the Potency in assay [1] is 54.5 µM (active); in assay [5], 13.8 µM (active). The Potency result in assay [2], in assay [3], in assay [4], in assay [7] and in assay [8] was “inactive” in each case.

Turning to `O=C(OC[C@H]1O[C@@H](OC(=O)c2cc(O)c(O)c(OC(=O)c3cc(O)c(O)c(O)c3)c2)[C@H](OC(=O)c2cc(O)c(O)c(OC(=O)c3cc(O)c(O)c(O)c3)c2)[C@@H](OC(=O)c2cc(O)c(O)c(OC(=O)c3cc(O)c(O)c(O)c3)c2)[C@@H]1OC(=O)c1cc(O)c(O)c(OC(=O)c2cc(O)c(O)c(O)c2)c1)c1cc(O)c(O)c(OC(=O)c2cc(O)c(O)c(O)c2)c1`, the Potency in assay [1] is 18.8 µM (active); in assay [3], 21.1 µM (active) and 16.5 µM (active). For the same compound, the Potency entry in [2] was “inactive”.

As to `Clc1ccc2nsnc2c1NC1=NCCN1`, the Potency entry in assay [1], in assay [2], in assay [3], in assay [4], in assay [5] and in [6] was “inactive” throughout. In addition, the Potency entry in [7], in assay [8] and in assay [10] was “inactive” in each case.

For the compound `O=C(O)c1c(Cl)cccc1Cl`, the Potency result in assay [1], in [2], in assay [3], in assay [4], in assay [5] and in assay [9] was “inactive” throughout. For the same compound, the Potency result in assay [7] and in assay [10] was “inactive” each time.

With `O=C(c1ccc(F)cc1)C1CCN(CCn2c(=O)[nH]c3ccccc3c2=O)CC1`, the Potency result in assay [1], in assay [2], in assay [3], in assay [4], in [6] and in assay [9] was “inactive” throughout. For the same compound, the Potency result in assay [7], in assay [8] and in assay [10] was “inactive” throughout.

On to `Nc1c(Cl)cc(Cl)cc1Cl`, for which the Potency result in assay [1], in assay [2], in [3], in assay [4], in assay [5] and in [6] was “inactive” in each case. The Potency result in assay [9], in assay [7], in assay [8] and in [10] was “inactive” in each case.

Regarding `C[C@H](CCC(=O)O)[C@H]1CC[C@H]2[C@@H]3CC[C@@H]4C[C@H](O)CC[C@]4(C)[C@H]3CC[C@]12C`, the Potency result in assay [1] and in assay [2] was “inactive” each time.

Take `O=C(Oc1cccc2cccnc12)c1ccccc1`: the Potency in [1] is 21.1 µM (active). For the same compound, the Potency result in assay [2] and in assay [3] was “inactive” throughout.

Take `Cc1ccc(O)c(C(C)(C)C)c1`: the Potency in assay [1] was 17.2 µM (active) and inactive; in assay [3], 61 µM (active) and inactive; in assay [7] it was 30.6 µM (active) and inactive; in assay [8] it was 24.5 µM (active) and inactive. For the same compound, the Potency entry in assay [2], in assay [4], in [5], in assay [6] and in [10] was “inactive” throughout.

As for `NNc1nc(-c2ccccc2)cs1`, the Potency entry in assay [1], in assay [3], in assay [4], in assay [7] and in assay [8] was “inactive” in each case. The figures for the Potency in [2] and in [5] were 9.97 µM (active) and 0.504 µM (active), respectively.

Turning to `CN(C/C=C/C#CC(C)(C)C)Cc1cccc2ccccc12`, the Potency result in [1], in assay [2], in assay [3], in [4], in assay [5] and in assay [6] was “inactive” in each case. Moreover, the Potency entry in assay [7], in assay [8] and in [10] was “inactive” throughout.

In the case of `CCCCN(CCCC)C(=O)N(CCCC)CCCC`, the Potency entry in [1], in [2], in [3], in assay [4], in assay [5] and in [7] was “inactive” throughout. For the same compound, the Potency entry in [8] and in assay [10] was “inactive” each time.

Consider `CCN(C(=O)N(CC)c1ccccc1)c1ccccc1`, for which the Potency result in [1], in [2], in [3], in assay [4], in assay [5] and in [6] was “inactive” each time. Further, the Potency entry in [7], in [8] and in assay [10] was “inactive” in each case.

Take `CC(=O)OCC(C)OC(C)=O` (stereo not given): the Potency result in assay [1], in assay [2], in assay [3], in assay [4], in assay [5] and in [6] was “inactive” throughout. For the same compound, the Potency result in assay [7] and in assay [8] was “inactive” each time.

For `Cc1nc(-c2ccc3c(c2)CCN(CCC2CCC(NC(=O)/C=C/c4ccc(F)cc4)CC2)CC3)no1` (stereo not given), the Potency entry in assay [1], in [2], in assay [3], in assay [6] and in assay [7] was “inactive” throughout. Besides, the Potency in [4] is 24.6 µM (active).

These data come from PubChem BioAssay (Tox21).
